# According to paper PMC11062922 (Nature Chemical Biology, 2023):
# Where two headings read alike, the source gives them in different places.
# How the values were obtained:
# ADCK3 = system: ADCK3; design: species or system human, MV4-11 + K-562 + COLO205 + SK-N-BE2 + OVCAR-8; details: read-out: apparent Kd, compound concentrations: 100 nM and 1000 nM (sheet 'Samples'), n = 1
# AKT3 = system: AKT3; design: species or system human, MV4-11 + K-562 + COLO205 + SK-N-BE2 + OVCAR-8; details: read-out: apparent Kd, compound concentrations: 100 nM and 1000 nM (sheet 'Samples'), n = 1
# MAP2K5 = system: MAP2K5; design: species or system human, MV4-11 + K-562 + COLO205 + SK-N-BE2 + OVCAR-8; details: read-out: apparent Kd; compound concentrations: 100 nM and 1000 nM (sheet 'Samples'), CATDS: 0.16534591084459199; n = 1
# NQO1 = system: NQO1; design: species or system human, MV4-11 + K-562 + COLO205 + SK-N-BE2 + OVCAR-8; details: read-out: apparent Kd; compound concentrations: 100 nM and 1000 nM (sheet 'Samples'), CATDS: 0.18486916507509299; n = 1
# TNK1 = system: TNK1; design: species or system human, MV4-11 + K-562 + COLO205 + SK-N-BE2 + OVCAR-8; details: read-out: apparent Kd; compound concentrations: 100 nM and 1000 nM (sheet 'Samples'), CATDS: 0.23807616191270001; n = 1
# PIK3CB = system: PIK3CB; design: species or system human, MV4-11 + K-562 + COLO205 + SK-N-BE2 + OVCAR-8; details: read-out: apparent Kd; compound concentrations: 100 nM and 1000 nM (sheet 'Samples'), CATDS: 0.78583542489200198; n = 1
# IRAK3 = system: IRAK3; design: species or system human, MV4-11 + K-562 + COLO205 + SK-N-BE2 + OVCAR-8; details: read-out: apparent Kd; compound concentrations: 100 nM and 1000 nM (sheet 'Samples'), CATDS: 0.24255292072304399; n = 1
# LIMK1 = system: LIMK1; design: species or system human, MV4-11 + K-562 + COLO205 + SK-N-BE2 + OVCAR-8; details: read-out: apparent Kd; compound concentrations: 100 nM and 1000 nM (sheet 'Samples'), CATDS: 0.14732071058877899; n = 1
# NEK1 = system: NEK1; design: species or system human, MV4-11 + K-562 + COLO205 + SK-N-BE2 + OVCAR-8; details: read-out: apparent Kd; compound concentrations: 100 nM and 1000 nM (sheet 'Samples'), CATDS: 0.13907038524561799; n = 1
# NUAK2 = system: NUAK2; design: species or system human, MV4-11 + K-562 + COLO205 + SK-N-BE2 + OVCAR-8; details: read-out: apparent Kd; compound concentrations: 100 nM and 1000 nM (sheet 'Samples'), CATDS: 0.15992761786182699; n = 1
# Q6ZSR9 = Q6ZSR9 (human, UniProt Q6ZSR9); design: species or system MV4-11 + K-562 + COLO205 + SK-N-BE2 + OVCAR-8; details: read-out: apparent Kd; compound concentrations: 100 nM and 1000 nM (sheet 'Samples'), CATDS: 0.17489786753405201; n = 1
# Q6ZSR9, sequence (Q6ZSR9 whole entry, looked up): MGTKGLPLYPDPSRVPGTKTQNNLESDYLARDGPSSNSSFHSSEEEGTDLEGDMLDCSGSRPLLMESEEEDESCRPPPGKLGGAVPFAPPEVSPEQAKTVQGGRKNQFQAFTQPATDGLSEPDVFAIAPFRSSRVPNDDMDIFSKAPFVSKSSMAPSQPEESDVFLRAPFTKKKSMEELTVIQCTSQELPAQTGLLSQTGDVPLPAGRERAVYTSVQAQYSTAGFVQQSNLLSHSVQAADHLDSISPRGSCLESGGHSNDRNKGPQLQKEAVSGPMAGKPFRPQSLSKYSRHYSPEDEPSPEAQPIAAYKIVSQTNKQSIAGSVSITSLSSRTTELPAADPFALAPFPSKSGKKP
smiles,measurement,setting,value
COc1cc2nccc(Nc3cccc(Oc4ccccc4)c3)c2cc1OC.Cl [GW284543A],potency estimated from few doses,ADCK3; CATDS: 0.252282452250228,0.949 µM
same,potency estimated from few doses,AKT3; CATDS: 0.185918724063731,1.71 µM
same,potency estimated from few doses,MAP2K5,2.26 µM
same,potency estimated from few doses,NQO1,1.73 µM
same,potency estimated from few doses,TNK1,1.05 µM
Cc1c(Cn2ccn3c(=O)nc(N4CCOCC4)cc23)cccc1C(F)(F)F [GSK2336394A],potency estimated from few doses,ADCK3; CATDS: 0.28209603435573799,0.575 µM
same,potency estimated from few doses,AKT3; CATDS: 0.239087060290751,1.03 µM
same,potency estimated from few doses,PIK3CB,0.0542 µM
COc1cc(Nc2nccc(N3CCC(NC(=O)Nc4cccc(C(C)=O)c4)C3)n2)cc(OC)c1OC (stereo not drawn) [GSK1379753A],potency estimated from few doses,ADCK3; CATDS: 0.16868464966378999,1.38 µM
same,potency estimated from few doses,IRAK3,0.726 µM
same,potency estimated from few doses,LIMK1,1.85 µM
same,potency estimated from few doses,NEK1,2.14 µM
same,potency estimated from few doses,NUAK2,1.54 µM
same,potency estimated from few doses,Q6ZSR9,1.28 µM
CNC(=O)c1cncc(/C=C/c2ccccc2Cl)c1 [GW445017X],potency estimated from few doses,ADCK3; CATDS: 1,0.747 µM
